# From PubChem BioAssay (Tox21)
# Inconclusive results are not listed. A call without a number means that no potency is given here. The source made the active and inactive calls. The call rests on the fitted dose curve; in most records, active means well fitted cell-killing curve with a large enough effect in the repeat runs; inconclusive means weak or mixed curves, or effect the other way; inactive means no such curve, though single readings can be large or run the other way.
# Experiment: qHTS assay to identify small molecule antagonists of the glucocorticoid receptor (GR) signaling pathway - cell viability counter screen (AID 720693); further: nearly all actives have a fitted effect of over 55% in size
# Conditions: GR-bla HeLa viability, CellTiter-Glo luminescence, 18 h, with 5 nM dexamethasone present; series mostly up to 58.5 µM; viability change, negative = cytotoxic: at the top concentration
# Description: National Center for Advancing Translational Sciences [NCATS]
# NIH Chemical Genomics Center [NCGC]
# U.S. Environmental Protection Agency [EPA]
# National Institutes of Environmental Health Sciences [NIEHS]
# National Toxicology Program [NTP]
# U.S. Food and Drug Administration [FDA]
# The Glucocorticoid receptor (GR) is one of the members of the nuclear receptor family of ligand-dependent transcription factors. GR plays a critical role in carbohydrate, protein and lipid metabolisms and programmed cell death. CellSensor GR-bla HeLa cell line (Invitrogen) contains a beta-lactamase reporter gene under the control of the glucocorticoid response element stably integrated into HeLa cells, a cervical cancer cell line that expresses glucocorticoid receptor. The activation of the reporter gene under culture conditions can be detected by fluorescence intensity. This cell line has been used to screen the Tox21 10K compound library and to identify the compounds that inhibit the GR signaling. The cytotoxicity of the Tox21 compound library against the GR-bla HeLa cell line was tested in parallel by measuring the cell viability using CellTiter-Glo assay in the same wells.
# Tox21 Assay Protocol Summary:
# The GR-bla HeLa cells were dispensed at 1500 cells/5 ul/well in 1536-well black wall/clear bottom plates using a Multidrop Combi (ThermoFisher Scientific, Waltham, MA) dispenser. After the assay plates were incubated at a 37 C/5% CO2 incubator for 4 hours, 23 nL of compounds dissolved in DMSO, positive controls or DMSO only was transferred to the assay plate by a pintool station (Kalypsys, San Diego, CA), followed by addition of 1 uL of dexamethasone (5 nM, final concentration in the well). The plates were incubated at 37 C for 18 hours. After 1 uL of LiveBLAzerTM B/G FRET substrate was added using a Flying Reagent Dispenser (Aurora Discovery, San Diego, CA), the plates were incubated at room temperature (RT) for 2 hours, and fluorescence intensity was measured by an Envision plate reader (PerkinElmer, Shelton, CT). After measurement of bla assay, 3 ul CellTiter-Glo (Promega, Madison, WI) was added to measure the cytotoxicity and the plates were then incubated at RT for 30 min. The luminescence was measured using a ViewLux (Perkin Elmer) plate reader.
SMILES,Potency,"viability change, negative = cytotoxic"
O=[N+]([O-])c1cccc(Cl)c1,inactive,–
O=[N+]([O-])c1cc(N(CCO)CCO)ccc1NCCO,inactive,–
CCC(C)C=O (stereo not given),inactive,–
O=C1CCCCC1,inactive,–
C=C(C)C(=O)OCCCCCC,inactive,–
NCCNCCNCCNCCN,inactive,–
CCCCCCCCCC(=O)O,inactive,–
Nc1nc2ncc(CNc3ccc(C(=O)N[C@@H](CCC(=O)O)C(=O)O)cc3)nc2c(=O)[nH]1,inactive,–
C=C(C)C(=O)OCCCCCCCCCCCC,inactive,–
Cc1cc(O)cc(C)c1Cl,inactive,–
Nc1cc(-c2ccncc2)c[nH]c1=O,inactive,–
NC(=O)NNc1ccccc1,inactive,–
O=C(O)c1ccc([N+](=O)[O-])cc1,inactive,–
Cc1cc(NS(=O)(=O)c2ccc(N)cc2)no1,inactive,–
Cc1ccc(C)c(C)c1,inactive,–
NCCc1ccc(O)c(O)c1,inactive,–
COC(=O)c1ccccc1O,inactive,–
Cc1ccc(N)c(S(=O)(=O)O)c1,inactive,–
CS(=O)(=O)Nc1ccc([N+](=O)[O-])cc1Oc1ccccc1,inactive,–
CC1(C)O[C@@H]2C[C@H]3[C@@H]4C[C@H](F)C5=CC(=O)CC[C@]5(C)[C@H]4[C@@H](O)C[C@]3(C)[C@]2(C(=O)CO)O1,inactive,–

SMILES,Potency,"viability change, negative = cytotoxic"
OCC1CCCO1 (stereo not given),inactive,–
CC1COc2ccccc2N1C(=O)C(Cl)Cl (stereo not given),–,-26.5% (inactive)
Oc1ccc2ccccc2c1,inactive,–
CNC[C@H](O)[C@@H](O)[C@H](O)[C@H](O)CO,inactive,–
NC(=O)/N=N/C(N)=O,inactive,–
CC1=C(/C=C/C(C)=C/C=C/C(C)=C/CO)C(C)(C)CCC1,inactive,–
CCCCOCCOCCOC(=O)CCCCC(=O)OCCOCCOCCCC,inactive,–
COCC(=O)O,inactive,–
CCCCCCCCCCCCOCC1CO1 (stereo not given),inactive,–
CC(=O)Nc1ccc(C(=O)O)cc1,inactive,–
CCCCC(CC)C(=O)OCCOCCOCCOC(=O)C(CC)CCCC (stereo not given),inactive,–
CCc1ccc(O)cc1,inactive,–
CCCCNC(N)=O,inactive,–
O=c1c(-c2ccc(O)cc2)coc2cc(O)ccc12,–,-19.3% (inactive)
Cc1ccc(C(=O)O)o1,inactive,–
CCOC(=O)C1OC1c1ccccc1 (stereo not given),inactive,–
Oc1ccc(OCc2ccccc2)cc1,inactive,–
OC[C@@H](O)[C@H](O)[C@H](O)[C@@H](O)CO,inactive,–
CCCCCCC(C)(C)S,–,21% (inactive)
CC1=CC[C@H]2C[C@@H]1C2(C)C,inactive,–
